# Hit rate of the full screen: of about 52,000 compounds, about 4,300 (8.3%) were called active. No stated cut-off is given here; in the data, active means survival mostly below about 52% (no sharp cut-off); inactive means mostly above about 56%. Many of the other results were omitted from the sample, so actives are more common in it than they were.
# System: DeltatarO mutant
# Test: growth inhibition of S. aureus wild type versus tarO mutant, primary screen, teichoic acid synthesis inhibitors, RN4220, OD600 (AID 463173)
# Details: OD600, 18 h, stronger effect = lower value, screened at 18.75 µg/mL (by protocol)
row,SMILES,survival
1,Cc1ccc(NC(=O)CSc2nc3nccnc3c(=O)n2CCc2c[nH]c3ccccc23)cc1C,37% (active)
2,CCCOc1ccccc1C(=O)Nc1ccc(-c2nc3ccc(C)cc3s2)cc1,29% (active)
3,COc1cc(Cl)c(C)cc1NC(=O)c1cc2c(Cl)nc3ccc(C)cc3c2s1,64% (inactive)
4,CCOC(=O)c1cnc2cc(-c3ccc(OCC)cc3)nn2c1-c1ccccc1,68% (inactive)
5,Cc1[nH]c2ccc(CNS(=O)(=O)c3ccc(S(=O)(=O)N4CCOCC4)cc3)cc2c1C,91% (inactive)
6,O=C(CSc1nc(-c2ccc(F)cc2)[nH]c1-c1ccc(F)cc1)Nc1ccc2c(c1)OCCO2,76% (inactive)
7,Cc1cc(C)c(NC(=O)Cn2c(=O)n(-c3cccc(C(F)(F)F)c3)c(=O)c3c(C)c(C)sc32)c(C)c1,92% (inactive)
8,Cn1ccc2cc(S(=O)(=O)N3CCN(C(=O)Nc4ccc(F)cc4F)CC3)ccc21,70% (inactive)
9,O=C1c2[nH]nc(-c3ccccc3O)c2C(c2ccccc2F)N1Cc1cccnc1 (centres undefined),87% (inactive)
10,Cc1nnc2c(Nc3cccc(O)c3)nc3ccccc3n12,68% (inactive)
11,CCOc1ccc(NC(=O)CSc2ncc3c(n2)-c2ccccc2N(C)S3(=O)=O)cc1,75% (inactive)
12,COc1ccc(OC)c(NC(=O)C(C)n2nc(C)c3c(C)n(-c4ccccc4)nc3c2=O)c1 (centres undefined),93% (inactive)
13,O=C(CNC(=O)c1ccccc1)OCc1cc(=O)n2nc(C3CCCCC3)sc2n1,90% (inactive)
14,CCOC(=O)c1c(Nc2ccc(OCC)cc2)nnc(-c2ccccc2)c1-c1ccccc1,-2% (active)
15,CCCCOc1ccc(C(=O)N(Cc2nc(-c3ccc(Cl)cc3)no2)C(C)C)cc1,59% (inactive)
16,O=C(c1ccc2c(c1)OCCO2)C1CCCCC1,83% (inactive)
17,Cc1ccc(NC(=O)c2cc(-c3ccc(Br)s3)nc3ccccc23)cc1F,59% (inactive)
18,COc1ccc(-c2cc(C(=O)Nc3c(Cl)cccc3Cl)no2)cc1OC,58% (inactive)
19,CC(=O)Nc1ccccc1-c1nc2ccccc2n(CC(=O)Nc2cccc(C)c2C)c1=O,117% (inactive)
20,O=C(c1cccc(Cl)c1)N1CCC(c2nc3c(nnn3Cc3ccc(F)cc3F)c(=O)[nH]2)CC1,11% (active)
21,CCOc1ccc(-n2nc(CO)c(C(=O)NCc3cccs3)n2)cc1,40% (active)
22,Cc1[nH]c2ccc(F)cc2c1CCNC(=O)c1cc2cc(Cl)ccc2oc1=O,52% (inactive)
23,Cc1ccc(Cn2c(=O)n(Cc3ccccc3Cl)c(=O)c3cccnc32)cc1,69% (inactive)
24,Cc1ccc(C)c(N(C)C(=O)Cc2c(C(=O)O)[nH]c3ccc(Cl)cc23)c1,40% (active)

row,SMILES,survival
1,Cc1ccc(Nc2c(-c3ccccn3)nc3ccc(Br)cn23)cc1,72% (inactive)
2,COc1cccc(C2CC(=O)Nc3c2c(=O)n(C)c2ncnn32)c1OC (centres undefined),166% (inactive)
3,COc1ccc(C(=O)NC2CC(=O)N(c3ccc4c(c3)OCCO4)C2)cc1 (centres undefined),100% (inactive)
4,CCOc1ccc2c(c1)c(=O)c(C(=O)c1ccc3c(c1)OCO3)cn2Cc1ccc(F)cc1,98% (inactive)
5,CN1C(C(=O)Nc2ccc(F)cc2F)=CC(c2ccc3c(c2)OCO3)=NS1(=O)=O,68% (inactive)
6,CCc1ccccc1NC(=O)c1ccc(F)c(S(=O)(=O)N2CCN(c3cccc(Cl)c3)CC2)c1,88% (inactive)
7,CCn1c(SCC(=O)Nc2ccc(C)c(C)c2)nnc1-c1nonc1NC(C)=O,110% (inactive)
8,COCCCNC(=O)CSc1nc2ccccc2c(=O)n1Cc1ccco1,83% (inactive)
9,CCOc1ccc(-c2cc(NC(=O)c3ccc(C)cc3)c(C(=O)OC)s2)cc1,70% (inactive)
10,Cc1cc(C)c(-c2csc(-c3cc4ccccc4oc3=O)n2)cc1C,31% (active)
11,CSc1cccc(Nc2cc(C(=O)NCCCN(Cc3ccccc3)C(C)C)c3ccccc3n2)c1,88% (inactive)
12,Cc1nc2nc(NCc3cccc(Cl)c3)[nH]n2c(=O)c1Cc1ccccc1,78% (inactive)
13,CCOCCc1nn2c(=O)cc(COC(=O)C3CCCCC3)nc2s1,88% (inactive)
14,O=C(CCOc1ccccc1)N(Cc1cccnc1)c1nc2c(Cl)cccc2s1,80% (inactive)
15,Cc1ccc(OCC(=O)Nc2nnc(S(=O)(=O)N3c4ccccc4CC3C)s2)cc1 (centres undefined),34% (active)
16,CC(C)N(C(=O)c1cc2c(Cl)nc3ccccc3c2s1)C1CCCCC1,16% (active)
17,COc1ccc(CNC(=O)CSc2nc3cc4c(cc3cc2C#N)OCCO4)cc1,96% (inactive)
18,CCn1nc(C)c2c(-c3ccccc3)cc(=O)n(C(C)C(=O)NCCC(C)C)c21 (centres undefined),99% (inactive)
19,O=C(Cn1cc(C(=O)c2ccco2)c2ccccc21)Nc1ccccc1C(F)(F)F,74% (inactive)
20,Nc1c(S(=O)(=O)Cc2ccccc2)sc2nc3c(cc12)CCCC3,49% (inactive)
21,Cc1ccc(CNc2cc(C)nc3nc(-c4ccc(C)cc4)nn23)cc1,69% (inactive)
22,Cc1ccc2c(c1)c1c3n2CCN(C(=O)c2cccc(C(F)(F)F)c2)C3CCC1 (centres undefined),14% (active)
23,O=c1oc2ccccc2cc1-c1cn2cc(Cc3ccc(Cl)cc3)sc2n1,84% (inactive)
24,Oc1ccccc1-c1nc(-c2cccs2)c(-c2cccs2)[nH]1,0% (active)

row,SMILES,survival
1,CNC(=O)CN1C(=O)COc2ccc(S(=O)(=O)N3CCCCCC3)cc21,91% (inactive)
2,Cc1ccc(NC(=O)C(C)n2nnc3sc4c(c3c2=O)CCCC4)cc1Cl (centres undefined),82% (inactive)
3,COc1ccccc1N1CCN(C(=O)c2oc3ccccc3c2NC(=O)C(C)Oc2ccccc2)CC1 (centres undefined),69% (inactive)
4,COc1ccc(NC(=O)C2CCCN2S(=O)(=O)c2ccc3nc(-c4ccccc4)[nH]c3c2)cc1 (centres undefined),77% (inactive)
5,Cc1cccc(NC(=O)CSc2cn(CC(=O)N3CCOCC3)c3ccccc23)c1,82% (inactive)
6,COc1ccc(OC)c(NC(=O)/C=C/c2ccc(C)o2)c1,40% (active)
7,COc1cc(C(=O)NCc2nc(-c3ccc(Cl)cc3)no2)cc(OC)c1OC,59% (inactive)
8,CCc1cccc(C)c1NC(=O)Cn1cc2c(n1)CCCCC2,90% (inactive)
9,COC(=O)c1nc2n(n1)C(c1cc(OC)ccc1OC)C(C(=O)Nc1ccc(C)cc1C)=C(C)N2 (centres undefined),79% (inactive)
10,Cc1ccc2nc(NC(=O)CSc3nccn3-c3ccc(Cl)cc3)sc2c1,71% (inactive)
11,O=C(CSc1oc(-c2ccccc2)nc1S(=O)(=O)c1ccc(Br)cc1)c1ccccc1,58% (inactive)
12,O=C(Nc1ccc2ncccc2c1)c1ccccc1,94% (inactive)
13,Cc1ccc(C)c(Cn2c(=O)n(Cc3ccco3)c(=O)c3oc4ccccc4c32)c1,97% (inactive)
14,CCC1CCCCN1CCCNC(=O)c1cc2c(Cl)nc3ccc(C)cc3c2s1 (centres undefined),67% (inactive)
15,CCc1cccc(C)c1NC(=O)CSc1nnc(CC)n2c1cc1occc12,67% (inactive)
16,COc1ccc(C2Sc3ccccc3NC3=C2C(=O)c2ccccc23)c(OC)c1OC (centres undefined),77% (inactive)
17,CC(C)c1ccc(CNc2n[nH]c(-c3ccco3)n2)cc1,80% (inactive)
18,O=C(Nc1c(Cl)cccc1Cl)c1cc(-c2ccc3c(c2)OCO3)on1,39% (active)
19,O=C(NCc1ccco1)C(Sc1ccccc1)c1ccccc1 (centres undefined),101% (inactive)
20,COc1ccc(-c2cn3c(n2)sc2cc(C(=O)NCCCN4CCN(C)CC4)ccc23)cc1,95% (inactive)
21,CCCn1ccc2c(OCC(=O)Nc3ccccc3C(=O)OCC)cccc2c1=O,94% (inactive)
22,CCOC(=O)c1c(NC(=O)c2ccc(OC)c(OC)c2)sc2c1CCCCC2,58% (inactive)
23,CCOc1ccc(C(=O)NCC(c2ccc3c(c2)OCO3)N2CCN(C)CC2)cc1 (centres undefined),78% (inactive)
24,COc1ccc(NC(=O)c2cc(C3CC3)nc3c2c(C)nn3-c2ccccc2)cc1,53% (inactive)

row,SMILES,survival
1,CCOC(=O)c1oc2c(c1C)-c1nn(Cc3ccccc3Cl)cc1CC2,38% (active)
2,Cc1cc(Nc2ccccc2O)nc(C)n1,67% (inactive)
3,CCc1ccc(CNc2ncc(-c3cccc(OC)c3)n2C)cc1,8% (active)
4,COc1ccc(-c2csc3nc(-c4ccc(C)cc4)oc(=O)c23)cc1OC,63% (inactive)
5,COc1ccc(C(=O)N/N=C2/SCC(=O)N2C)c(OC)c1,69% (inactive)
6,CCOc1ccccc1NC(=O)Cn1nnc2sc(-c3ccccc3)cc2c1=O,39% (active)
7,O=C(NCC(c1cccnc1)N1CCc2ccccc21)C(=O)Nc1ccccc1F (centres undefined),101% (inactive)
8,CC(=O)N1CCc2cc(S(=O)(=O)NC(Cc3ccccc3)C(=O)NCc3ccccc3)ccc21 (centres undefined),79% (inactive)
9,Cc1ccc2nc(-c3ccccn3)c(Nc3ccccc3C)n2c1,15% (inactive)
10,O=c1[nH]c2ccc(S(=O)(=O)Nc3cc(Cl)ccc3O)cc2o1,86% (inactive)
11,Cc1n[nH]c(=S)n1CC1CCCO1 (centres undefined),77% (inactive)
12,Cc1cccc(NC(=O)C2CCCN(S(=O)(=O)c3cccc4nonc34)C2)c1C (centres undefined),119% (inactive)
13,CCOc1ccc(CCNC(=O)c2cc3c(-c4ccccc4F)nn(C)c3s2)cc1OCC,67% (inactive)
14,Fc1ccc(-c2cn3cc(Cc4ccccc4)sc3n2)cc1,81% (inactive)
15,CNC(=O)c1cnc2sc(N3CCC(C)CC3)nn2c1=O,78% (inactive)
16,CC(=O)c1ccc(NC(=O)c2cc(C3CC3)nc3c2c(C)nn3-c2ccc(C)cc2)cc1,46% (active)
17,CSc1ccc(CNC(=O)c2ccc3c(c2)N(C)C(=O)C2CCCCN32)cc1 (centres undefined),92% (inactive)
18,CCCS(=O)(=O)NCCc1sc2nc(-c3ccc(Cl)cc3)nn2c1C,70% (inactive)
19,COc1cccc(NC(=O)CC(C)S(=O)(=O)c2ccc3c(c2)NC(=O)CO3)c1 (centres undefined),115% (inactive)
20,COc1ccc(-c2cc(C(F)(F)F)nc(NCCc3ccccc3)n2)cc1OC,63% (inactive)
21,COCCNC(=O)c1c(NC(=O)c2cc(=O)c3cc(Cl)ccc3o2)sc2c1CCCC2,49% (inactive)
22,CCOc1ccc(CC(=O)NCCc2csc(-c3ccc(C(F)(F)F)cc3)n2)cc1,77% (inactive)

# Reference: PubChem BioAssay AID463173 (ICCB-Longwood Screening Facility, Harvard Medical School, 2010)
